Several values for one entry are separate records, joined by “and”; a condition that tells them apart may be missing. Equal entries are not always repeated. Inconclusive results are not listed. Some structures have more than one record in an assay (separate samples or runs), and their calls can disagree. Activity calls are given as the source filed them. Unless noted, calls follow the shape of the dose curve; as a rule, active = well fitted curve in the direction sought with a large enough effect in the repeat runs; inconclusive = weak or mixed curves; inactive = no such curve, though single readings can be large; an effect the other way counts as inactive or inconclusive.

Eight molecules from PubChem BioAssay (Tox21) can be followed below.

Test [1] has as its target Nuclear receptor subfamily 1 group I member 3 (Homo sapiens) (UniProt Q14994). As to the kind of experiment: qHTS assay to identify small molecule antagonists of the constitutive androstane receptor (CAR) signaling pathway (AID 1224838). Also: nearly all actives have a fitted effect of over 40% in size. The gist of the method: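 Cell line: HepG2 double-stable for hCAR and CYP2B6-2.2kb reporter. Agonist: CITCO, 50 nM final. Compounds: 15 concentrations, 24 h, 37 C. Detection: ONE-Glo luminescence.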
A general note: qHTS replaces the single test concentration by a dilution series.

For test [2] the target is unchanged. As to the kind of experiment: qHTS assay to identify small molecule agonists of the constitutive androstane receptor (CAR) signaling pathway (AID 1224839). Also: nearly all actives have a fitted effect of over 15% in size. Also: potency is read from the fitted curve at half-maximal effect.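 As to activation: HepG2 cells stably carrying human CAR and a CYP2B6 luciferase reporter.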 The gist of the method:
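HepG2 cells stably expressing hCAR and a CYP2B6-2.2kb luciferase reporter were treated with compounds at 15 concentrations plus 0.75 uM PK11195 (final) for 24 h at 37 C; luminescence was read after ONE-Glo addition.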

The nature of test [3]: qHTS assay to identify small molecule antagonists of the estrogen related receptor signaling pathway with the pleiotropic PPARgamma coactivator (PGC) from Tox21 10K library - cell viability counter screen (AID 1224840; active = well fitted cell-killing curve with a large enough effect in the repeat runs, not every such curve was filed as active; also: nearly all actives have a fitted effect of over 40% in size; also: potency is read from the fitted curve at half-maximal effect). The gist of the method: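 Following seeding of 2,000 PGC/ERR cells/well and 6 hours' incubation, test compounds were delivered in DMSO. The plates then sat 17.5 hours at 37 C before a fluorogenic live-cell protease reagent (CellTiter-Fluor) was read after 30 min.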

Test [4] can be described thus: qHTS assay to identify small molecule antagonists of the estrogen related receptor signaling pathway with the pleiotropic PPARgamma coactivator (PGC) from Tox21 10K library (AID 1224841; call rule not given here; also: actives are mostly falling curves and most rising ones were filed inactive; nearly all actives have a fitted effect of over 50% in size; also: potency is read from the fitted curve at half-maximal effect). A digest of the protocol:
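qHTS antagonist format: PGC/ERR cells, 2k/well, compound in DMSO by pin transfer after 6 h attachment, 18 h treatment at 37 C, One-Glo luminescence read at 30 min.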

The nature of test [5]: qHTS assay to identify small molecule agonists of the estrogen related receptor signaling pathway with the pleiotropic PPARgamma coactivator (PGC) from Tox21 10K library (AID 1224842). Also: nearly all actives have a fitted effect of over 15% in size. The gist of the method: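 PGC/ERR reporter cell line, 2,000 cells per well, incubated 6 h at 37 C before 23 nL compound in DMSO was added. After 18 h at 37 C, One-Glo luminescence read following 30 min at room temperature.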

Test [6] deals with Thyrotropin receptor (Homo sapiens) (UniProt P16473). The test is described as follows: qHTS assay to identify small molecule agonists of the thyroid stimulating hormone receptor (TSHR) signaling pathway (AID 1224843; calls by dose curve; also: nearly all actives have a fitted effect of over 45% in size). A digest of the protocol: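 Steps: seed 800 TSHR-HEK293 cells per well; add test compound and hold 30 min at ambient temperature; dispense cAMP-d2 then anti-cAMP cryptate; incubate 1 h at ambient; measure fluorescence intensity.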

Test [7] is described as follows: qHTS assay to identify small molecule agonists of the hypoxia (HIF-1) signaling pathway - cell viability counter screen (AID 1224844; calls by dose curve; also: nearly all actives have a fitted effect of over 50% in size). The gist of the method: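 Cells (HRE-bla ME-180, 2,000 per well) sat 5 hrs at 37C, got compound for 17 hrs, were read for CCF4-AM FRET, and were finally lysed with CellTiter-Glo for a 30 min room-temperature luminescence read.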
The nature of test [8]: qHTS assay to identify small molecule agonists of H2AX (AID 1224845; active = well fitted activation curve with a large enough effect in the signal ratio in the repeat runs, not every such curve was filed as active; the % refers to the signal ratio; also: potency is read from the fitted curve at half-maximal effect). The gist of the method:
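Wild-type CHO-K1 cells, plated overnight, exposed 3hr at 37C to 15 concentrations (0.76% DMSO final). Lysed, then HTRF anti-pH2AX (S139) cryptate and anti-H2AX-d2 antibodies, 24 hr room temperature; 665/620 nm emission read.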

The nature of test [9]: qHTS assay to identify small molecule agonists of the hypoxia (HIF-1) signaling pathway (AID 1224846; active = well fitted activation curve with a large enough effect in the signal ratio in the repeat runs, not every such curve was filed as active; the % refers to the signal ratio). A digest of the protocol:
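A low-serum medium (0.5% dialyzed FBS) holding 2,000 HRE-bla ME-180 cells per well is preincubated for 5 hrs, dosed with compounds by pintool, and kept a further 17 hrs at 37C, 5% CO2 before CCF4-AM FRET detection of beta-lactamase.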

The nature of test [10]: qHTS assay to identify small molecule agonists of H2AX - cell viability counter screen (AID 1224847; calls by dose curve; also: nearly all actives have a fitted effect of over 30% in size; also: potency is read from the fitted curve at half-maximal effect; as to activity change, negative = cytotoxicity: top concentration of the series differs between compounds). The gist of the method:
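Wild-type CHO-K1 cells (10% FBS medium) were plated overnight at 37C, exposed to compounds at 15 concentrations for 3 hr at 37C (0.76% DMSO final), and viability was read as CellTiter-Glo luminescence after 30 min at room temperature.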

The nature of test [11]: qHTS assay to identify small molecule antagonists of the estrogen related receptor (ERR) signaling pathway from Tox21 library (AID 1224848). Also: nearly all actives have a fitted effect of over 50% in size. Also: potency is read from the fitted curve at half-maximal effect. A digest of the protocol: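 Luminescent reporter read-out (ONE-Glo) from NTP's ERR cell line after 18 h treatment at 37 C with DMSO-dissolved Tox21 compounds; cells pre-plated 6 h beforehand at 2,000 per well.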
Test [12] in a line: qHTS assay to identify small molecule agonists of the estrogen related receptor (ERR) signaling pathway from Tox21 library (AID 1224849; calls by dose curve; also: nearly all actives have a fitted effect of over 15% in size). The settings on record: ERR reporter cell line, ONE-Glo luciferase, 18 h; at 92.4 µM (top of the series). The gist of the method:
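Screening used an NTP-provided ERR luciferase cell line. Compounds in DMSO were added 6 h after seeding and left 18 h at 37 C before a 30 min ONE-Glo step and luminescence reading.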

Test [13] can be described thus: qHTS RealTime-Glo MT Cell Viability Assay in HepG2 cells - 24 hour (AID 1224867). Also: nearly all actives have a fitted effect of over 50% in size. The gist of the method:
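Cells + NanoLuc/prosubstrate dispensed (600 cells/well) → 5 h at 37 C/5% CO2 → compounds in DMSO transferred → 40 h incubation at 37 C, luminescence read at 0, 8, 16, 24, 32, 40 h.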

A short description of test [14]: qHTS RealTime-Glo MT Cell Viability Assay in HEK293 cells - 32 hour (AID 1224868). Also: nearly all actives have a fitted effect of over 50% in size. Also: potency is read from the fitted curve at half-maximal effect. The gist of the method: (§1)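 Tox21 10K qHTS, HEK293, 600 cells/well, RealTime-Glo reagent co-dispensed with cells; 5 h preincubation, compound by pintool, 37 C, luminescence at 0–40 h.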
The nature of test [15]: A CellTox Green Cytotoxicity Assay to monitor cytotoxicity in HEK293 cells - 0 hour (AID 1224869). Also: nearly all actives have a fitted effect of over 50% in size. A digest of the protocol:
(§2)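 Fluorescence intensity, read at 0, 8, 16, 24, 32 and 40 h of compound treatment, reflected dye binding to DNA of dead HEK293 cells; compounds (23 nL, DMSO) were added 5 h after plating cells with reagent.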

Test [16] in a line: qHTS RealTime-Glo MT Cell Viability Assay in HepG2 cells - 40 hour (AID 1224870). Also: nearly all actives have a fitted effect of over 50% in size. A digest of the protocol:
(§3)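 HepG2 cells (600/well) mixed with RealTime-Glo MT reagent, settled 5 h at 37 C/5% CO2 before compound addition. Nonlytic NanoLuc luminescence from viable-cell prosubstrate reduction read repeatedly during 40 h treatment at 37 C.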

Test [17] can be described thus: A CellTox Green Cytotoxicity Assay to monitor cytotoxicity in HEK293 cells - 40 hour (AID 1224871). Also: nearly all actives have a fitted effect of over 45% in size. A digest of the protocol:
as §2

A short description of test [18]: qHTS RealTime-Glo MT Cell Viability Assay in HEK293 cells - 16 hour (AID 1224872). A digest of the protocol:
as §1

Test [19] can be described thus: qHTS RealTime-Glo MT Cell Viability Assay in HepG2 cells - 8 hour (AID 1224873). Also: nearly all actives have a fitted effect of over 55% in size. A digest of the protocol:
as §3

A short description of test [20]: qHTS assay to identify small molecule antagonists of the constitutive androstane receptor (CAR) signaling pathway - cell viability counter screen (AID 1224837). Also: nearly all actives have a fitted effect of over 45% in size. A digest of the protocol:
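Counter screen run in HepG2-CYP2B6-hCAR cells: 4 hr settle, compound titration (15 concentrations) with 50 nM CITCO, 23 hr at 37 C/5% CO2, CellTiter-Fluor fluorescence.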
% is scaled to controls: 0 for no effect and ±100 for the full control effect.

Chain of Thyrotropin receptor (Homo sapiens) (P16473 whole entry, looked up): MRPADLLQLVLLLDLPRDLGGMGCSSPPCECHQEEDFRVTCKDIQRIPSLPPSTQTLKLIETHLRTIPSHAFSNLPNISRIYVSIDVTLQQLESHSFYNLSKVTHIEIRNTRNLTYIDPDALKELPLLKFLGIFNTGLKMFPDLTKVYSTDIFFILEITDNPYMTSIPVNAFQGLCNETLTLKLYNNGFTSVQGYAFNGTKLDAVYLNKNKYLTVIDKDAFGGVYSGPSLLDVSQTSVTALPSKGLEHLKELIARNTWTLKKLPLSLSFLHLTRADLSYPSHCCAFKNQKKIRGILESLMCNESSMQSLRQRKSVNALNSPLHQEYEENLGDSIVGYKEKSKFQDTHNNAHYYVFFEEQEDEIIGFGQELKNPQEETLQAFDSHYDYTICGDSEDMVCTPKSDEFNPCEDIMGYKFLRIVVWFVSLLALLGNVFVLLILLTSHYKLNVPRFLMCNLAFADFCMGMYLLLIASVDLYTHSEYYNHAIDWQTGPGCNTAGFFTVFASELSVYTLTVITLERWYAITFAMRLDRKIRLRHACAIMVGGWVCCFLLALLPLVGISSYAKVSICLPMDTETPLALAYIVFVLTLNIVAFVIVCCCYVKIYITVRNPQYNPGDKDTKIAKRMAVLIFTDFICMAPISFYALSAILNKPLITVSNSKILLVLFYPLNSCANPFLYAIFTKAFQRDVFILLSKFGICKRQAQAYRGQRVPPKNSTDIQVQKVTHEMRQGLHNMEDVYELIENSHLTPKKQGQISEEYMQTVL
Chain of Nuclear receptor subfamily 1 group I member 3 (Homo sapiens) (Q14994 whole entry, looked up): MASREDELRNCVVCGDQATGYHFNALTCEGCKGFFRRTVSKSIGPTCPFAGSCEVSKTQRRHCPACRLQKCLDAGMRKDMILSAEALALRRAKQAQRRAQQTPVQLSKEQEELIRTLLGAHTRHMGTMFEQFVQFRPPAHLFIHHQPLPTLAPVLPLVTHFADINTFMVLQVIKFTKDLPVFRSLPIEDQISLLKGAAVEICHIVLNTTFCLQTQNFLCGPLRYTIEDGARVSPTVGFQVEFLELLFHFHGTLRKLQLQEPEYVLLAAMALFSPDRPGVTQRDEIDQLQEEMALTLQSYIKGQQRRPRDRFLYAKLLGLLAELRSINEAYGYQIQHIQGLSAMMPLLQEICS

As for `ClCCBr`, the Potency entry in test [1], in test [2], in test [3], in [4], in test [6] and in test [7] was “inactive” throughout. In addition, the Potency result in test [8], in [10], in [11], in test [14], in test [15] and in [17] was “inactive” throughout. Moreover, the molecule was classed as inactive in [5], in [9], in test [13], in [16], in [18] and in test [19]. Besides, in test [12], the activity change, positive = activation is 3.01% (inactive) and -0.293% (inactive).

As to `O=[N+]([O-])c1ccc([As](=O)(O)O)cc1`, the Potency result in test [20], in test [1], in test [2], in test [3], in [6] and in [7] was “inactive” throughout. The Potency result in test [8], in test [10], in test [14], in test [15] and in test [17] was “inactive” each time. In addition, the outcome in test [13], in test [18] and in [19] was inactive.

In the case of `O=S(=O)(c1ccc(O)cc1)c1ccc(O)cc1`, the Potency entry in test [20], in test [1], in [2], in [3], in [7] and in test [8] was “inactive” each time. Also, the Potency entry in [10], in test [14], in test [15] and in test [17] was “inactive” in each case. Moreover, the outcome in [9], in test [13], in test [16], in [18] and in test [19] was inactive.

As for `COc1ccc2c3c1O[C@H]1[C@@H](O)C=C[C@H]4[C@@H](C2)N(C)CC[C@@]341`, the Potency result in test [20], in test [6], in test [7], in test [10], in test [15] and in test [17] was “inactive” in each case. Further, the Potency in test [3] is 42.6 µM (active) and inactive; in test [4], 23.9 µM (active) and inactive; in [8] it was 99.2 µM (active) and inactive; in test [11], 26.9 µM (active) and inactive; in test [14] it was 43 µM (active) and inactive. For the same molecule, the outcome in [5], in [13], in [16], in test [18] and in [19] was inactive. Further, the activity change, positive = activation in test [12] was -50.6% (inactive) and -3.7% (inactive).

With `Nc1ccc(Cc2ccc(N)cc2)cc1`, the Potency result in test [20], in test [1], in test [3], in [6], in test [7] and in [8] was “inactive” in each case. In addition, the Potency entry in test [10], in [14], in test [15] and in test [17] was “inactive” throughout. For the same molecule, the molecule was called inactive in test [13], in test [16], in [18] and in test [19].

Take `O=S(=O)(c1ccc(Cl)cc1)c1cc(Cl)c(Cl)cc1Cl`: the Potency result in test [20], in [1], in test [3], in [7], in [8] and in test [14] was “inactive” each time. Besides, the Potency entry in test [15] and in test [17] was “inactive” each time. The Potency in [2] is 30.6 µM (active) and 27.3 µM (active); in test [10] it was 89.6 µM (active). Also, the molecule was classed as inactive in [13], in test [16], in [18] and in test [19].

On to `Nc1ccc(Oc2ccc(N)cc2)cc1`, for which the Potency entry in test [1], in test [2], in [3], in [4], in test [6] and in test [7] was “inactive” in each case. For the same molecule, the Potency entry in test [8], in test [10], in [11], in test [14], in [15] and in [17] was “inactive” throughout. Also, the molecule was classed as inactive in test [5], in [9], in [13], in test [18] and in [19]. Moreover, in test [12], the activity change, positive = activation is -8.13% (inactive) and -18.8% (inactive).

As to `C=C(C)CCl`, the Potency entry in [20], in test [1], in test [2], in test [3], in test [8] and in test [10] was “inactive” in each case. The Potency entry in test [14], in [15] and in test [17] was “inactive” in each case. For the same molecule, the activity change, negative = cytotoxicity in test [7] is -1.52% [at 6.97 µM] (inactive); in test [18], 7.57% [at 6.97 µM] (inactive). In addition, the outcome in test [9], in test [13], in test [16] and in test [19] was inactive.
